# BLM helicase inh – qHTS Assay for Inhibitors of Bloom's syndrome helicase (BLM) | recombinant BLM DNA unwinding, fluorescence dequenching | RecQ-like DNA helicase BLM (Homo sapiens), P54132 | actives 0.2% (n = 350,000) | Potency, µM (doses to about 56.1 µM), usual class: inhibitors; further: nearly all actives have a fitted effect of over 35% in size
# TDP1 inh – qHTS Assay for Inhibitors of Tyrosyl-DNA Phosphodiesterase (TDP1); recombinant TDP1, AlphaScreen DNA substrate cleavage; Potency, µM (highest dose often 130 µM), hits mostly inhibitors; actives 0.28% (n = 350,000); Tyrosyl-DNA phosphodiesterase 1 (Homo sapiens), Q9NUW8; further: nearly all actives have a fitted effect of over 40% in size
#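 Compounds were preincubated with Tdp1 (1 nM final) for 15 min at room temperature before substrate (15 nM final) started a 5 min reaction; beads (10 ug/ml final) were then added for 10 min before AlphaScreen detection.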
# GCN5L2 inh – qHTS Assay for Inhibitors of GCN5L2 | Potency, µM (highest dose often 58.9 µM), most hits filed as inhibitors | AID 504327, 2011 | actives 0.21% (n = 390,000) | GCN5L2 HAT assay, ThioGlo1 CoA-SH fluorescence | Histone acetyltransferase KAT2A (Homo sapiens), Q92830
# Target sequence (Q92830 whole entry, looked up): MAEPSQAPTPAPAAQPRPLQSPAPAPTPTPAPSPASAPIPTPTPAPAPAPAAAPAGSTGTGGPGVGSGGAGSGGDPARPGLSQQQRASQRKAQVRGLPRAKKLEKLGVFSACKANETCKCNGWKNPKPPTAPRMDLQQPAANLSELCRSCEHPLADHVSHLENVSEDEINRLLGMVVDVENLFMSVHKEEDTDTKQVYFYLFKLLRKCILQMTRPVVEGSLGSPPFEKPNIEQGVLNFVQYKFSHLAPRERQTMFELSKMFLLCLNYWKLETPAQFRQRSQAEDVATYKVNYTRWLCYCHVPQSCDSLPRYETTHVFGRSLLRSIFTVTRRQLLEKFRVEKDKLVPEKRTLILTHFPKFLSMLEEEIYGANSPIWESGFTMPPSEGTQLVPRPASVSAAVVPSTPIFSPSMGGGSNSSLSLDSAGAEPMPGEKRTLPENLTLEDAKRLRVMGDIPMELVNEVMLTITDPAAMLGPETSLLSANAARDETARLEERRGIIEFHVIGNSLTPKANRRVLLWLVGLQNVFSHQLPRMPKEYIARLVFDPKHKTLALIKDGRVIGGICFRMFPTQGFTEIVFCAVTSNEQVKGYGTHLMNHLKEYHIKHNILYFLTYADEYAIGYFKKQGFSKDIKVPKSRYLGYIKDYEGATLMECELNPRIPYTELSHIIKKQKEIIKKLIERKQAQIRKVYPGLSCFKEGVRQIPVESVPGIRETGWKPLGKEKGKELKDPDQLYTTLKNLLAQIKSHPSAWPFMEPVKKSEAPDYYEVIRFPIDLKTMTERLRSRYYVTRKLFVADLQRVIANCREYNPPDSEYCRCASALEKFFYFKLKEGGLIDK
#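 ThioGlo1-coupled HAT assay: 20nM GCN5L2, 70uM acetyl-CoA, 75uM H3(1-25) peptide, pH 7.5. Fluorescence read at 340/540nm at start and after 20 min at room temperature.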
# APE1 inh-1 – qHTS Assay for Inhibitors of the Human Apurinic/apyrimidinic Endonuclease 1 (APE1); actives 0.35% (n = 350,000); Potency, µM (highest dose often 65.8 µM), actives largely listed as inhibitors; DNA repair nuclease/redox regulator APEX1 (Homo sapiens), P27695; recombinant APE1, TAMRA/BHQ-2 abasic DNA cleavage fluorescence; AID 2517, 2012; further: nearly all actives have a fitted effect of over 55% in size
#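 Quantitative HTS: incision of a TAMRA/BHQ-2 double-stranded substrate bearing a tetrahydrofuran abasic site by 0.75 nM APE1 raises fluorescence. Substrate 50 nM final, added after 15 min compound preincubation at room temperature; progress as third-minus-first kinetic read difference.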
# RECQ1 helicase – qHTS Assay for Inhibitors of RecQ-Like Dna Helicase 1 (RECQ1). ATP-dependent DNA helicase Q1 (Homo sapiens), P46063. RECQ1 DNA unwinding, red fluorescence kinetic read. Potency, µM (doses to about 57.3 µM), actives largely listed as inhibitors. actives 0.54% (n = 240,000). AID 2549, 2010; further: nearly all actives have a fitted effect of over 30% in size
#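 RECQ1T1 50 nM; forked duplex (20 bp + 30-nt ss tails) 200 nM, ATP 2 mM final; pH 8.0, 2 mM MgCl2, 2.5 ug/ml poly(dI-dC); 15 min compound preincubation; discontinuous kinetic read over 2 h at RT.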
# APE1 dye cs – Counterscreen for APE1 Inhibitors: Fluorescent Dye Displacement Assay | shares compounds with APE1 inh-1 | DNA fluorescent dye displacement counterscreen, fluorescence | Potency, µM (titrated, usually from 28.5 µM), usual class: inhibitors | actives 7% (n = 480) | AID 2564, 2010;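 further: loss of thiazole orange fluorescence as the dye is displaced from duplex DNA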
# EndoIV counter – Counterscreen for APE1 Inhibitors: qHTS Assay for Inhibitors of Endonuclease IV | shares compounds with APE1 inh-1 | E. coli Endo IV, fluorogenic AP-site DNA cleavage | Potency, µM (highest dose often 27.1 µM), usual class: inhibitors | actives 4% (n = 560) | AID 2565, 2010
# APE1 inh-2 – Confirmation qHTS Assay for Inhibitors of the Human Apurinic/apyrimidinic Endonuclease 1 (APE1) | purified APE1, fluorogenic abasic-site DNA cleavage | AID 2572, 2010 | shares compounds with APE1 inh-1 | actives 44% (n = 750) | Potency, µM (top dose mostly 57.1 µM), usual class: inhibitors; further: nearly all actives have a fitted effect of over 30% in size
# APE1 FP – qHTS FP-Based Assay for Inhibitors of the Human Apurinic/apyrimidinic Endonuclease 1 (APE1); shares compounds with APE1 inh-1; Potency, µM (titrated, usually from 28.5 µM), actives largely listed as inhibitors; actives 7% (n = 480); APE1 binding to TAMRA-labelled double-stranded DNA, fluorescence polarization displacement
# A number is an active result; - = inactive; ? = inconclusive; . = no result given; ! = repeats disagree; [ ] = remark or other dose. An excerpt weighted towards active compounds, which were near 0.87% of everything screened. The call rests on the fitted dose curve; in most records, active means well fitted curve in the direction sought with a large enough effect; inconclusive means small, poorly fitted or top-dose-only effect, or another doubt; inactive means no such curve, though single readings can be large; an effect the other way counts as inactive or inconclusive.
SMILES,BLM helicase inh,TDP1 inh,GCN5L2 inh,APE1 inh-1,RECQ1 helicase,APE1 dye cs,EndoIV counter,APE1 inh-2,APE1 FP
C=CC1=C(C(=O)O)N2C(=O)[C@@H](NC(=O)/C(=N\OCC(=O)O)c3csc(N)n3)[C@@H]2SC1,-,14.1µM,-,.,-,-,-,12.6µM,-
C=CCn1c(COc2cccc(C)c2)nnc1SCC(=O)NC(=O)NCc1ccco1,-,.,-,?,-,-,-,?,-
Cc1sc2ncnc(SCC(=O)NC(=O)NCc3ccco3)c2c1C,-,45µM,-,28µM,?,-,-,?,-
COc1ccc(C(CC(=O)N2CCN(c3ccccc3)CC2)c2c(OC)cc(OC)c3c(-c4ccccc4)cc(=O)oc23)cc1 (configuration not stated),-,.,-,?,?,-,?,5.62µM,-
COc1ccc(S(=O)(=O)N(CCO)c2ccccc2CN(C)C/C=C/c2ccc(Cl)cc2)cc1,.,-,-,-,-,.,.,.,.
CC(=O)O[C@H]1CC2(C)[C@@H](C[C@@H](O)[C@H]3[C@@]4(C)CC[C@@H](O)[C@@H](C)[C@@H]4CC[C@@]32C)C1=C(CCC=C(C)C)C(=O)O (some centres not stated),.,-,-,-,-,.,-,-,.
Nc1ncc(N=Nc2cc(C(=O)O)ccc2Cl)s1,-,.,-,8.91µM,?,-,-,?,?
O=C(CSc1nc(NS(=O)(=O)c2ccccc2)cc(=O)[nH]1)Nc1ccc(F)cc1,?,28µM,?,?,?,.,.,-,.
NC(=O)C1CCN(C2CC(=O)NC2=O)CC1 (configuration not stated),-,.,-,?,-,-,-,?,-
CCCCCC(=O)N1CC2(CC(c3cccc(NC(=O)[C@@H]4CCC(=O)N4)c3)=NO2)C[C@@H]1C(N)=O (some centres not stated),-,-,-,-,?,.,.,.,.
O=C(Nn1c(C2CCCCC2)nc2ccccc2c1=O)c1ccc(Cl)c([N+](=O)[O-])c1,-,-,-,-,-,.,.,.,.
COc1ccc(CCn2c(N)c(C(=O)NCc3ccco3)c3nc4ccccc4nc32)cc1,-,-,-,-,-,.,.,.,.
COc1cccc(C2c3c(ncn(-c4ccccc4OC)c3=N)Oc3ccc4ccccc4c32)c1 (configuration not stated),.,-,.,.,.,.,.,.,.
O=C(O)c1cccc(-c2ccc(/C=c3/sc4nc5ccccc5n4c3=O)o2)c1,-,.,-,10µM,?,6.3µM,-,5µM,7.9µM
CCOc1ccc(/C=C2\SC(=S)N(CCC(=O)Nc3ccc(C(=O)O)cc3)C2=O)cc1,-,.,-,-,.,.,.,.,.
COc1cc(/C=C2/NC(=O)NC2=O)cc(Br)c1OCc1ccc(C(=O)O)cc1,-,71µM,-,?,-,.,.,?,.
CCOC(=O)c1cc(-c2ccc(N)cc2)sc1N,-,-,-,-,-,.,.,.,.
Nc1nc(Nc2cc(F)cc(F)c2)nc(NC2CCCC2)n1,.,-,.,.,.,.,.,.,.
S=c1[nH]nc(-c2cc(-c3ccccc3)n[nH]2)n1/N=C/c1ccc(Cl)c(Cl)c1,-,79.4µM,-,-,-,.,.,39.8µM,.
O=C1c2cccc3c(Cl)ccc(c23)C(=O)N1O,-,22µM,-,?,-,-,-,-,-
O=C1OC(OC(=O)c2cccnc2Nc2cccc(C(F)(F)F)c2)c2ccccc21 (configuration not stated),-,-,-,-,-,.,.,.,.
O=c1c(OC2OC(CO)C(O)C(O)C2OC2OC(CO)C(O)C(O)C2O)c(-c2ccc(O)cc2)oc2cc(O)cc(O)c12 (configuration not stated),-,.,?,8.9µM,10µM,-,-,?,-
CC(C)C(C(=O)O)N1C(=O)/C(=C/C=C/c2ccco2)SC1=S (configuration not stated),?,?,?,1.58µM,?,-,-,2.51µM,-
CN1/C(=C\C(=O)COC(=O)CNC(=O)c2ccccc2F)C(C)(C)c2ccccc21,-,-,-,-,-,.,.,.,.
COc1ccc2[nH]c(C(=O)O)c(CCN3C(=O)c4cccc([N+](=O)[O-])c4C3=O)c2c1,-,45µM,-,?,-,.,.,40µM,.
SMILES,BLM helicase inh,TDP1 inh,GCN5L2 inh,APE1 inh-1,RECQ1 helicase,APE1 dye cs,EndoIV counter,APE1 inh-2,APE1 FP
Nc1ccccc1S(=O)(=O)O,.,-,.,?,-,.,.,.,.
COC(=O)NC(/C(C(=O)OC)=C(\C)NCc1ccccc1)c1cccs1 (configuration not stated),-[12.4 µM],-[21 µM],.,?,-[11.5 µM],.,.,.,.
COc1ccc(Nc2ncnc3c2cnn3-c2ccc(C)cc2)cc1Cl,-,-,-,.,.,.,.,.,.
COc1ccc(Cl)cc1Nc1nc(N)c2ccccc2n1,-,.,-,-,.,.,.,.,.
C=C(C)C(=O)Nc1cccc(C2=NOC3(C2)C[C@@H](C(N)=O)N(C(=O)CCCCC)C3)c1 (some centres not stated),-,40µM,-,?,25µM,.,.,40µM,.
Cc1ccc(NC(=O)CN2C(=O)S/C(=C\c3cccn3-c3cccc(C(=O)O)c3)C2=O)c(C)c1,?,50µM,-,8.9µM,-,-,?,13µM,16µM
C=C(C[C@]1(C(=O)OC)CC2(CC=C(C)C)C(=O)C(C(=O)CC(C)C)=C(O)C(CC=C(C)C)(C1)C2=O)C(=O)OC (some centres not stated),-,-,.,-,-,.,.,.,.
CCN(CC)CCNc1ccc(CO)c2sc3ccccc3c(=O)c12,-,-,-,?,-,7.9µM,-,16µM,-
